Data reported in the supplement of paper PMC10849652.
Of roughly 8,800 targets only a part is listed; those with a hit were picked by preference. About 0.5% of all pairs of compound and target were hits. Unmarked numbers belong to inactive results.

Key:
Assay in all cases: log2 fold change, soluble protein after heating vs DMSO (PISA); higher = thermal stabilisation; K562 lysate, 10 uM; active = over 0.2 and 3.5 SD of the protein, either way, in both replicates (recomputed)
[1] = compound: CC(=O)c1cnc2ccc(-c3cc(Cl)c(O)c(Cl)c3)nc2c1N[C@H]1CC[C@H](CN(C)C)CC1
Procedure, shortened: (§1)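 The values are log-two fold changes in thermal stability compared with solvent controls and come from duplicates. They were obtained by TMTpro 16plex LC-MS/MS, with channel sums equalised, on the supernatant after 21,000xg for 90 min. That supernatant came from crude K562 extract at 1 mg/mL protein treated with 10 μM compound for 30 min, heated for 3 min across 48°C-58°C, pooled and brought to 0.5% NP-40 at 4°C.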

ralimetinib = compound: CC(C)(C)Cn1c(N)nc2ccc(-c3[nH]c(C(C)(C)C)nc3-c3ccc(F)cc3)nc21 [ralimetinib]
Procedure, shortened: as §1

[2] = compound: CC(C)(O)CC(=O)NCCn1ccc2ncnc(Nc3ccc(Oc4cccc(C(F)(F)F)c4)c(Cl)c3)c21
Procedure, shortened: as §1

[3] = compound: CC(C)C1=C2N=C(C=C(N2N=C1)NCC3=CC=CC=C3)NCCCCCCN
Procedure, shortened: as §1

[4] = compound: CC1=C(C(CC(=O)N1)C2=CC=C(C=C2)C(F)(F)F)C(=O)NC3=C(C=C4C(=C3)C=NN4)F
Procedure, shortened: as §1

[5] = compound: CC1=C(C2=C(C=C1)C(=O)C3=CC=CC=C3N2CCCN)C
Procedure, shortened: as §1

[6] = compound: CC1=C(C=C(C=C1)NC(=O)C2=CC(=CC=C2)N(C)C)NC(=O)C3=CC=C(C=C3)O
Procedure, shortened: as §1

[7] = compound: CC1=CC=C(C=C1)SC2=C3C=C(SC3=CN=C2)C(=O)N
Procedure, shortened: as §1

vemurafenib = compound: CCCS(=O)(=O)Nc1ccc(F)c(C(=O)c2c[nH]c3ncc(-c4ccc(Cl)cc4)cc23)c1F [vemurafenib]
Procedure, shortened: as §1

[8] = compound: CCCS(=O)(=O)Nc1ccc(F)c(C(=O)c2c[nH]c3ncc(Cl)cc23)c1F
Procedure, shortened: as §1

[9] = compound: CC[C@@H]1C(=O)N(C)c2cnc(Nc3ccc(C(=O)NC4CCN(C)CC4)cc3OC)nc2N1C1CCCC1
Procedure, shortened: as §1

volasertib = compound: CC[C@@H]1C(=O)N(C)c2cnc(Nc3ccc(C(=O)N[C@H]4CC[C@H](N5CCN(CC6CC6)CC5)CC4)cc3OC)nc2N1C(C)C [volasertib]
Procedure, shortened: as §1

[10] = compound: CCn1c(C(=O)N(C2CC2)C2CC2)cc2c3c(ncn3C)c(Nc3cc(C)n(C)n3)nc21
Procedure, shortened: as §1

[11] = compound: CCn1cc(-c2ccnc3[nH]c(-c4cccc(CN(C)C)c4)cc23)c(-c2ccc(NC(=O)N(C)C)cc2)n1
Procedure, shortened: as §1

[12] = compound: CN1CCC(CNc2ccc3ncc(-c4cccc(OC(F)(F)F)c4)n3n2)CC1
Procedure, shortened: as §1

saracatinib = compound: CN1CCN(CCOc2cc(OC3CCOCC3)c3c(Nc4c(Cl)ccc5c4OCO5)ncnc3c2)CC1 [saracatinib]
Procedure, shortened: as §1

[13] = compound: CC1=C(C=C(C=C1)NC(=O)C2=CC(=CC=C2)C(C)(C)C#N)NC3=CC4=C(C=C3)N=CN(C4=O)C
Procedure, shortened: as §1

sotrastaurin = compound: CN1CCN(c2nc(C3=C(c4c[nH]c5ccccc45)C(=O)NC3=O)c3ccccc3n2)CC1 [sotrastaurin]
Procedure, shortened: as §1

ibrutinib = compound: C=CC(=O)N1CCC[C@@H](n2nc(-c3ccc(Oc4ccccc4)cc3)c3c(N)ncnc32)C1 [ibrutinib]
Procedure, shortened: as §1

barasertib = compound: CCN(CCCOc1ccc2c(Nc3cc(CC(=O)Nc4cccc(F)c4)[nH]n3)ncnc2c1)CCOP(=O)(O)O [barasertib]
Procedure, shortened: as §1

Chain of UniProt Q5T4S7 (Q5T4S7 whole entry, looked up): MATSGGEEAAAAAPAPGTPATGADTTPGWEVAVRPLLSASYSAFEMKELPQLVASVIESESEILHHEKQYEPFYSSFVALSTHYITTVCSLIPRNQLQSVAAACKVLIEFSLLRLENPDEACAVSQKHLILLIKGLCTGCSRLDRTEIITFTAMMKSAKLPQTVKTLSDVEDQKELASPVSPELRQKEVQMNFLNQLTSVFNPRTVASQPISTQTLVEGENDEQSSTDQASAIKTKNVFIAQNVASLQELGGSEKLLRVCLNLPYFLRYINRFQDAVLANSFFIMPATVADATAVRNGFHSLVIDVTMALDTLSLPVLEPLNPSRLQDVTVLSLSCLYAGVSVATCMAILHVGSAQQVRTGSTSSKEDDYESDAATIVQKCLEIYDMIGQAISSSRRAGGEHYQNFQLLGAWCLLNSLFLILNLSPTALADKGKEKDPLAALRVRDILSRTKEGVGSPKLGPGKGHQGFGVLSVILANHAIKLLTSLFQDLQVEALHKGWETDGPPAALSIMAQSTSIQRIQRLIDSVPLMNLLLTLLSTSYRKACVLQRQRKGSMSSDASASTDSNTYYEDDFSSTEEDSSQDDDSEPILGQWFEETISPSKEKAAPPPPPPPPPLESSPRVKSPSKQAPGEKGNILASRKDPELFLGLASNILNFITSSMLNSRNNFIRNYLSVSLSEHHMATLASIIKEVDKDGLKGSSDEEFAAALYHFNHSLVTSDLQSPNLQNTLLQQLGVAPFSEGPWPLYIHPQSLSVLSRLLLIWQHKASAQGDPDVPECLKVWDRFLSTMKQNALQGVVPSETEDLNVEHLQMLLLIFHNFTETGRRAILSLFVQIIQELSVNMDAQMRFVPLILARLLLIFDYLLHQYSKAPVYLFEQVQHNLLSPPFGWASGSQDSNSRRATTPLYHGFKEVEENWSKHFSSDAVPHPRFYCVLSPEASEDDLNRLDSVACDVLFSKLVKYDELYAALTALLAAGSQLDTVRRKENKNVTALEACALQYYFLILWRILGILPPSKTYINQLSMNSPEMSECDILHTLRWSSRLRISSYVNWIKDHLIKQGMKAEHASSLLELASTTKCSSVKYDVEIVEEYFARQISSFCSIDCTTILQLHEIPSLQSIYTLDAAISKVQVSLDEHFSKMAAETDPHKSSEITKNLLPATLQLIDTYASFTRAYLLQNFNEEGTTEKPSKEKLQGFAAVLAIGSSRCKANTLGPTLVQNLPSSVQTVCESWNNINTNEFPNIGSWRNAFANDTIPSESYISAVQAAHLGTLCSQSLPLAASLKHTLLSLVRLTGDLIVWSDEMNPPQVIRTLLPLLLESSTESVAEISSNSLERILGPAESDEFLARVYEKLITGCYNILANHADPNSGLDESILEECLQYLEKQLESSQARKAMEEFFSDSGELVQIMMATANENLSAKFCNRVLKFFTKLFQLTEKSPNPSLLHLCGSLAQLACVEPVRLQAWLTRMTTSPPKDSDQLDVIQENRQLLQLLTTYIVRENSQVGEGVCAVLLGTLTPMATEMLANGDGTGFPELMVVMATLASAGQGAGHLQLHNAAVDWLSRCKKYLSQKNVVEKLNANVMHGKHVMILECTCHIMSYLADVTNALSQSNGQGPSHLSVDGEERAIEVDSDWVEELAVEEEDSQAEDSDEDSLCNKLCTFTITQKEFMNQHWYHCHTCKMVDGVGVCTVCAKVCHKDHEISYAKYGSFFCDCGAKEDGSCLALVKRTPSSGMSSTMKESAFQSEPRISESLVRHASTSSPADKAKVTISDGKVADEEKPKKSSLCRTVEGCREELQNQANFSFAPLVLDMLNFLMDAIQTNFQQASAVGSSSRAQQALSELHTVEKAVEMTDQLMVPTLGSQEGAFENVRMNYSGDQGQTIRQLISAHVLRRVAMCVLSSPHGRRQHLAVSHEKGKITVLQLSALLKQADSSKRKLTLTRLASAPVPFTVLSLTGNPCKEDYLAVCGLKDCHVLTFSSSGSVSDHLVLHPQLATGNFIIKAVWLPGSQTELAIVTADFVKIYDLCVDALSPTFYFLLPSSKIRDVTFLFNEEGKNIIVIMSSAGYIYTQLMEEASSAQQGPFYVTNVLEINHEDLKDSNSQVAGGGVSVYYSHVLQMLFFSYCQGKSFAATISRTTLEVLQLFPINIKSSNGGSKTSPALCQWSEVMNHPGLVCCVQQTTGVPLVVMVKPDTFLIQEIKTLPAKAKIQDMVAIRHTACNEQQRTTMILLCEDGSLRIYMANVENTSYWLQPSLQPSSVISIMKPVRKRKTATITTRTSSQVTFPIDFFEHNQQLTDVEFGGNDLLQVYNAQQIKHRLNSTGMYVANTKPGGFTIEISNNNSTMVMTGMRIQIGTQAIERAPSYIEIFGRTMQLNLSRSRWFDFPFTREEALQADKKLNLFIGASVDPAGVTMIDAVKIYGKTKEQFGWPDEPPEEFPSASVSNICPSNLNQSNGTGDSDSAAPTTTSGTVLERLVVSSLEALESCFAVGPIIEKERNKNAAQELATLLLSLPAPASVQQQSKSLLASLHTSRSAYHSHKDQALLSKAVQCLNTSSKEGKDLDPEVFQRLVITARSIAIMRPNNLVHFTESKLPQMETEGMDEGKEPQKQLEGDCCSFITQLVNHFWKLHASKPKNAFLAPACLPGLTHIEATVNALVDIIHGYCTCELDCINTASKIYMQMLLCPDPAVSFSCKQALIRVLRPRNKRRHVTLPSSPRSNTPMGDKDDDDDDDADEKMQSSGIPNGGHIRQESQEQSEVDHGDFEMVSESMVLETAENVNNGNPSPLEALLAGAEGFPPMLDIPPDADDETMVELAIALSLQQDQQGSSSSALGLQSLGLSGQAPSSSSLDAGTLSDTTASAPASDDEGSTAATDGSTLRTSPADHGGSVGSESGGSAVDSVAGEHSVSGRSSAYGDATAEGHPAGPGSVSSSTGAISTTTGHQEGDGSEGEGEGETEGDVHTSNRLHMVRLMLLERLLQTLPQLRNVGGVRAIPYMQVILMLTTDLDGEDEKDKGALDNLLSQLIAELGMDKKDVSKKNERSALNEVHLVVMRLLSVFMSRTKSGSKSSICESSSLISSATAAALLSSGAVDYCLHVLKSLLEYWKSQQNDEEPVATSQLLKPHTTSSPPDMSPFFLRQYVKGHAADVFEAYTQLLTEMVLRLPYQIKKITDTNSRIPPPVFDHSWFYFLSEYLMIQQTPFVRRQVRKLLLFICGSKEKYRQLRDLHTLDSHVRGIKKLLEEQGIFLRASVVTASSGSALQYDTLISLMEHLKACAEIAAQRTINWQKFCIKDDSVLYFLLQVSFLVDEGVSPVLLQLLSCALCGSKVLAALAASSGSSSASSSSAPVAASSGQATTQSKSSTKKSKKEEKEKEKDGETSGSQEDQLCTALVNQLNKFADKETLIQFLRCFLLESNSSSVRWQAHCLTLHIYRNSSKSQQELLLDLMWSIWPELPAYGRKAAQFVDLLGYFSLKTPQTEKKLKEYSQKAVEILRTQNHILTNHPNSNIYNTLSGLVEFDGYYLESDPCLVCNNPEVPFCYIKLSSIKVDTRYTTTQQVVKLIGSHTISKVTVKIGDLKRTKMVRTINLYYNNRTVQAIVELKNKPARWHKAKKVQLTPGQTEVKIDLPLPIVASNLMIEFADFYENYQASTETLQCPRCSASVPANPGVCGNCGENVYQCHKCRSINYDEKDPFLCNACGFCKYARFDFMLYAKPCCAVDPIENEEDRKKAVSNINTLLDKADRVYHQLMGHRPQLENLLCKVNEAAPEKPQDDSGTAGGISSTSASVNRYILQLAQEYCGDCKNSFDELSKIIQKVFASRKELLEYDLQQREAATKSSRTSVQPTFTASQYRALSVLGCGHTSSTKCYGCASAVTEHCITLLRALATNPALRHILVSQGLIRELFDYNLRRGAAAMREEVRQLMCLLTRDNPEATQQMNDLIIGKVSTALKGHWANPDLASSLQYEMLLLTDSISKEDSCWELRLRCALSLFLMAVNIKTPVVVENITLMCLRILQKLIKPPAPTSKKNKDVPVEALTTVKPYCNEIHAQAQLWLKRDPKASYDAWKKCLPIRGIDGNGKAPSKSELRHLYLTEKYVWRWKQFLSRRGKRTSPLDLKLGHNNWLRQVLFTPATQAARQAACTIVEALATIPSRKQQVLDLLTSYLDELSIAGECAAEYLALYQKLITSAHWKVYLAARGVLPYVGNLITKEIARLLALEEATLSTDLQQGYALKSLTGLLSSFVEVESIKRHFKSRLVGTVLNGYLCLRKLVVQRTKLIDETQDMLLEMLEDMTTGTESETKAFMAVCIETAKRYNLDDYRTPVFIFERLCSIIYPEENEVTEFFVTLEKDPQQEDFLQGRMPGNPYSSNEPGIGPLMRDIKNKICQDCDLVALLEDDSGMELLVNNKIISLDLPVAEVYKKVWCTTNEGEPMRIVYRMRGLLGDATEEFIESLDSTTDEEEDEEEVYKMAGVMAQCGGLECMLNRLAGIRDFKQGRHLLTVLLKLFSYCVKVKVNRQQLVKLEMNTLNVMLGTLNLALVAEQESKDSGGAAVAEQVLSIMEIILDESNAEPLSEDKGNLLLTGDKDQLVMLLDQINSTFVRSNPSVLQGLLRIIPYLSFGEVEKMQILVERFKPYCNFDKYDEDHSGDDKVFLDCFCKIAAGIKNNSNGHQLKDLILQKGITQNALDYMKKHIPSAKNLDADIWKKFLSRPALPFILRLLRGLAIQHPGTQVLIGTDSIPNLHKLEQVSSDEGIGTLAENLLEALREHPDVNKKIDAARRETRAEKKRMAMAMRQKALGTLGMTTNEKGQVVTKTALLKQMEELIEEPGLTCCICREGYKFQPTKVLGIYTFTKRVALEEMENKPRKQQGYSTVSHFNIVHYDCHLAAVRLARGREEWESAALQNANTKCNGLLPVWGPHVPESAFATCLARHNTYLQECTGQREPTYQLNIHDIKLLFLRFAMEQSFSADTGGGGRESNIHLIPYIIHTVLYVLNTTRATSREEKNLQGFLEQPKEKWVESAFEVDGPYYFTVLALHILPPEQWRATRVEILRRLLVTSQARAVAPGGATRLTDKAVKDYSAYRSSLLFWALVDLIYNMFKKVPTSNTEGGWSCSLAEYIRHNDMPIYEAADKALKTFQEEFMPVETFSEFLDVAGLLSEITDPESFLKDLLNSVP

Target | log2 fold change [1] | log2 fold change (ralimetinib) | log2 fold change [2] | log2 fold change [3] | log2 fold change [4] | log2 fold change [5] | log2 fold change [6] | log2 fold change [7] | log2 fold change (vemurafenib) | log2 fold change [8] | log2 fold change [9] | log2 fold change (volasertib) | log2 fold change [10] | log2 fold change [11] | log2 fold change [12] | log2 fold change (saracatinib) | log2 fold change [13] | log2 fold change (sotrastaurin) | log2 fold change (ibrutinib) | log2 fold change (barasertib)
TSPAN3 (UniProt O60637) | 0.008 | -0.069 | -0.025 | 0.05 | -0.173 | -0.099 | 0.135 | -0.04 | -0.075 | -0.052 | 0.01 | 0.073 | -0.222 | 0.663 (active) | -0.3 | -0.038 | – | – | – | –
UBAP2L (UniProt F8W726) | 0.275 | – | – | – | – | – | – | -0.025 | 0.094 | -0.031 | – | -0.018 | – | – | – | – | -0.547 (active) | -0.052 | – | –
TMEM132A isoform 2 (UniProt Q24JP5) | 0.676 | 0.065 | -0.194 | 0.03 | – | – | 0.015 | 0.019 | – | 0.239 | -0.078 | -0.144 | 0.028 | 0.055 | 0.3 | – | 0.05 | 0.044 | – | –
TNKS (UniProt O95271) | 0.038 | -0.04 | 0.022 | -0.045 | -0.001 | -0.076 | 0.006 | 0.124 | -0.035 | 0.124 | 0.055 | -0.11 | 0.027 | 0.207 | -0.092 | -0.007 | 0.004 | 0.021 | – | –
TFPI isoform 2 (UniProt P10646) | – | – | – | – | – | – | – | – | 0 | – | – | – | – | – | – | – | -0.034 | -0.011 | – | –
UBAP2L isoform 1 (UniProt Q14157) | – | -0.306 | -0.123 | – | 0.114 | – | -0.161 | – | – | – | – | – | 0.207 | – | – | – | -0.833 (active) | -0.105 | -0.075 | 0.001
U2AF1L5 (UniProt P0DN76) | -0.047 | -0.019 | 0.001 | 0.069 | -0.008 | -0.003 | 0.143 | 0.011 | – | -0.013 | 0.027 | -0.036 | 0.015 | -1.21 (active) | 0.389 | -0.007 | – | – | – | –
TRAF7 (UniProt Q6Q0C0) | – | 0.046 | -0.091 | – | 0.023 | -0.022 | -0.031 | – | -0.07 | – | 0.053 | – | 0.012 | -0.065 | 0.191 | 0.132 | 0.07 | -0.044 | – | –
TMC1 (UniProt Q8TDI8) | -0.016 | 0.156 | -0.185 | 0.204 | -0.034 | – | 0.017 | -0.045 | 0.089 | -0.02 | -0.164 | -0.021 | -0.059 | – | – | – | -0.104 | 0.141 | – | –
TCF3 (UniProt X6REB3) | – | – | – | – | – | – | – | – | 0.075 | – | – | – | – | 0 | 0.128 | – | – | – | – | –
TJP1 (UniProt H0Y3R8) | – | – | – | – | – | – | – | – | – | – | – | – | – | 0.048 | -0.16 | – | – | – | – | –
TPD52L2 isoform 3 (UniProt O43399) | – | 0.167 | -0.038 | 0.017 | -0.007 | – | 0.107 | – | – | – | – | – | -0.028 | -0.141 | 0.135 | – | – | – | 0.288 | 0.026
TM2D3 (UniProt Q9BRN9) | – | -0.14 | -0.157 | -0.201 | – | – | 0.07 | – | – | – | -0.079 | – | 0.199 | -0.934 (active) | 0.444 | – | – | – | 0.02 | -0.105
TCF4 (UniProt P15884) | -0.285 | -0.069 | 0.005 | – | 0.007 | -0.019 | 0.003 | -0.035 | – | -0.015 | -0.017 | 0.126 | 0.008 | -0.011 | 0.03 | 0.021 | -0.056 | -0.017 | – | –
TTLL12 (UniProt V9GY16) | – | -0.339 | -0.165 | -0.333 | – | – | -0.009 | – | 0.261 | – | 0.227 | – | -0.465 | -0.393 | 0.133 | – | 0.031 | -0.175 | -0.32 | 0.102
UBR4 isoform 4 (UniProt Q5T4S7) | 0.131 | -0.092 | -0.201 | 0.111 | – | 0.331 | -0.02 | 0.034 | 0.02 | -0.1 | -0.096 | -0.104 | 0.077 | – | – | 0.061 | – | – | – | –
TRPM4 (UniProt Q8TD43) | – | -0.021 | -0.063 | -0.325 | – | -0.055 | 0.05 | – | – | – | – | – | 0.066 | -0.598 | 0.156 | 0.044 | 0.116 | 0.11 | 0.099 | 0.456
UBAP2 (UniProt Q5JV08) | – | – | – | – | -0.097 | – | – | – | – | – | – | – | – | – | – | – | – | – | – | –
TUBA4A (UniProt C9JQ00) | – | – | – | – | – | – | – | – | – | – | – | – | – | 0 | -0.045 | – | – | – | 0.125 | 0.267
UCP2 (UniProt P55851) | – | 0.091 | -0.081 | – | 0.073 | – | -0.1 | – | 0.09 | – | – | – | -0.024 | – | – | – | -0.045 | -0.001 | – | –
TEDC1 (UniProt Q86SX3) | -0.023 | -0.049 | -0.001 | -0.066 | 0 | -0.033 | 0.082 | -0.024 | – | 0.103 | 0.106 | -0.041 | 0.019 | – | – | -0.02 | -0.018 | -0.037 | – | –
TXNRD2 isoform 3 (UniProt Q9NNW7) | – | -0.018 | -0.323 | -0.303 | – | – | 0.079 | – | – | – | – | – | -0.081 | – | – | – | – | – | – | –
UBN1 (UniProt Q9NPG3) | 0.015 | – | – | – | – | 0.03 | – | 0.081 | -0.053 | -0.069 | 0.1 | 0.005 | – | -0.127 | 0.057 | 0.04 | 0.066 | 0.133 | – | –
TLE3 (UniProt H0YL70) | – | – | – | – | – | 0.004 | – | – | – | – | – | – | – | – | – | 0.152 | – | – | – | –
TPM3 isoform 3 (UniProt P06753) | 0.066 | 0.145 | 0.093 | -0.125 | – | 0.005 | 0.012 | -0.032 | -0.082 | 0.011 | -0.187 | 0.036 | 0.029 | -0.493 | 0.184 | 0.009 | -0.157 | 0.028 | – | –
UBIAD1 (UniProt Q9Y5Z9) | -0.012 | 0.01 | 0.007 | 0.067 | -0.159 | -0.049 | 0.012 | 0.009 | -0.004 | 0.043 | 0.005 | 0.046 | -0.083 | 0.045 | -0.335 | -0.036 | 0.088 | -0.079 | – | –
